Experimental data taken from PubChem BioAssay (NCI).
About 83,000 compounds went through this panel and 20% of them were active in at least one assay; those are over-represented in the sample as a whole.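 In brief: 96-well plates, 48 h treatment, single concentration, percent growth endpoint.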 Calls of active or inactive are those of the source.

test system: SNB-19 CNS; test: NCI-60 one-dose screen, 48 h (100 = growth as untreated, 0 = no growth, -100 = all killed); conditions: 10 µM
Description: Growth inhibition of the SNB-19 human tumor cell line is measured as a screen for anti-cancer activity. Cells are grown in 96 well plates and exposed to the test compound for 48 hours. Compounds are tested at a single concentration, which is 10^-5 M for most compounds. The reported endpoint is percent growth (GI% or GIPRCNT), where numbers from 0 - 100% represent growth inhibition, and numbers from -100% - 0 represent cell death. For example, a value of 40 represents 60% growth inhibition. A value of 0 means no net growth occurred over the course of the experiment. A value of -40 indicates 40% of cells at the beginning of the experiment died by the end of the experiment. A value of -100 means all cells are dead at the end of the experiment.
NCI-60 Human Tumor Cell Lines Screen was performed using the standard one-dose NCI protocol, which is described in more detail at https://dtp.cancer.gov/discovery_development/nci-60/default.htm.
Compounds with GIPRCNT values below 10 were considered active. Activity score was based on GIPRCNT using the following formula: […]
Score is 0 for GIPRCNT values of 100 or above, 50 for GIPRCNT values of 0, and 100 for GIPRCNT values of -100.

Row | Structure (SMILES) | growth
1 | O=c1[nH]n(C(=S)N/N=C/c2ccc(F)cc2)c(=O)c2ccccc12 | 47.6% (inactive)
2 | O=C(N=Nc1c(O)[nH]c2ccc(Br)cc12)c1ccc2nc(-c3ccccc3)[nH]c2c1 | -47.8% (active)
3 | CC(C)Sc1nc(NC2CC2)c(C#N)c(-c2ccccc2)n1 | 25.7% (inactive)
4 | CCOC(=O)CNC(=O)CN(Cc1ccccc1)C(=O)[C@@]1(C)CCC[C@]2(C)[C@H]3CC4C(C(C)C)=C[C@]3(CC[C@H]21)[C@@H]1C(=O)CCC(=O)[C@H]41 | 81.1% (inactive)
5 | O=C1N/C(=N\c2nccs2)S/C1=C\c1cccs1 | 30.6% (inactive)
6 | COc1ccc(N2N=C(c3ccc4c(c3)OCCO4)CC2c2cccc(NC(=O)CCCNS(=O)(=O)c3ccc(F)cc3)c2)cc1 (stereo not given) | 69.3% (inactive)
7 | O=C(CSc1nnc(-c2c[nH]c3ccccc23)n1-c1ccccc1)Nc1ccc(C(=O)/C=C/c2ccc(Cl)cc2)cc1 | 73.1% (inactive)
8 | COc1cnc2c(c1)C(=O)c1c-2n(CCCNC(C)C)c(=O)c2cc(OC)c(OC)cc12 | 25.2% (inactive)
9 | O=C(CSc1nnc(-c2c[nH]c3ccccc23)n1-c1ccccc1)Nc1ccc(C(=O)/C=C/c2ccc(Br)cc2)cc1 | 77% (inactive)
10 | O=c1[nH]c2ccccc2cc1CSc1ccc(Nc2nccc(-c3ccc4c(c3)OCO4)n2)cc1 | 88.7% (inactive)
11 | CC(=O)c1ccc(NC(=O)NCn2c(=O)[nH]c3ccccc3c2=O)cc1 | 90.4% (inactive)
12 | Cc1ccc2nc(COc3ccc(C(=O)NNC(=S)NC(=O)c4ccccc4)cc3)[nH]c2c1 | 52.4% (inactive)
13 | O=C(Nc1nc2ccc([N+](=O)[O-])cc2s1)Nc1cc(Cl)ccc1I | 4.09% (active)
14 | Cc1ccc(-c2cc(-c3cc4ccccc4nc3Cl)[nH]c(=O)n2)cc1 | 3.61% (active)
15 | NS(=O)(=O)c1ccc(N=Nc2c(O)n(CC(=O)Nc3ccccc3Br)c3ccccc23)cc1 | 50.1% (inactive)
16 | CN1CCN(c2ccc(Nc3nc(NCCCNC(=O)C4CCCCC4)c4sccc4n3)cc2)CC1 | 77.3% (inactive)
17 | COc1ccc(-c2nc(-c3ccccc3)c(-c3ccccc3)n2-c2ccc(S(=O)(=O)Nc3ncccn3)cc2)cc1OC | 74.9% (inactive)
18 | [2H]C([2H])([2H])Oc1ccc2ncc(C#Cc3cncc(C(=O)Nc4ccc(CN5CCN(C)CC5)c(C(F)(F)F)c4)c3)n2n1 | -57.9% (active)
19 | N#Cc1ccc(-c2nn(-c3ccc(C(=O)O)cc3)cc2CNc2ccc(Oc3ccccc3)cc2)cc1 | 28.6% (inactive)
20 | C=CC(=O)Nc1nc(-c2cccc(NS(=O)(=O)c3cccc4c(N(C)C)cccc34)c2)cs1 | 15.6% (inactive)

Row | Structure (SMILES) | growth
21 | COc1nccnc1NS(=O)(=O)c1ccc(NC2=C(Cl)C(=O)c3nc(C)ccc3C2=O)cc1 | 97.9% (inactive)
22 | O=C(c1ccc(-n2c(=O)[nH]c3ccccc3c2=O)cc1)N1CCOCC1 | 95.5% (inactive)
23 | O=c1c2ccccc2nc(COc2ccccc2)n1/N=C/c1ccc(N2CCOCC2)cc1 | 3.55% (active)
24 | Cc1ccc(C(=O)Nc2ccc(-n3c(C)nc4c(cnn4-c4ccccc4)c3=O)cc2)cc1 | 82.1% (inactive)
25 | Cn1cc(/C=N/Nc2cccc(Cl)n2)c2ccccc21 | 76.9% (inactive)
26 | CCN1CCN(c2ccc(NC(=O)Nc3ccc(-c4cc(C(=O)NC(C)C)c5ncccc5n4)cc3)cc2C(F)(F)F)CC1 | -81.7% (active)
27 | O=C(NO)c1ccc(CNC(=O)[C@H]2Cc3c([nH]c4ccccc34)[C@H](c3ccccc3)N2)cc1 | 39.4% (inactive)
28 | O=C(c1ccc(Cl)cc1)C1[C@H](c2ccc(Br)cc2)[C@@H](c2ccccc2)NC12C(=O)Nc1ccc(Br)cc12 (stereo not given in full) | -51% (active)
29 | COc1ccc(-c2cc(C(=O)N=Nc3c(O)[nH]c4ccccc34)c3ccccc3n2)cc1 | -38.8% (active)
30 | O=c1oc2ccccc2cc1-c1csc(N=Nc2c(O)[nH]c3ccc(Br)cc23)n1 | 29% (inactive)
31 | CC(=O)NCC1=C(C)C=C2C(=O)[C@](C)(O)C3(CC3)C(C)=C21 | -49.8% (active)
32 | Cc1ccc([N+](=O)[O-])c(C(=O)Nc2ccc(-c3ccc4c(c3)NC(=O)/C4=C\c3ccc[nH]3)cc2)c1 | 30.6% (inactive)
33 | Brc1ccc(/C=C/c2n(Cc3ccc4ccccc4c3)c3ccccc3[n+]2Cc2ccc3ccccc3c2)cc1 | -45.9% (active)
34 | COc1ccc2[nH]cc(/C=N/Nc3cccc(Cl)n3)c2c1 | 61% (inactive)
35 | C/C(=C\c1ccc(O)cc1O)c1ccc2ccc(O)cc2[o+]1 | 71% (inactive)
36 | O=C(NO)c1ccc(CNC(=O)[C@H]2Cc3c([nH]c4ccccc34)[C@H](c3ccc(Cl)cc3)N2)cc1 | 15.5% (inactive)
37 | COC(=O)CC1CC1C1Cc2c(nc(N(C)S(C)(=O)=O)nc2C(C)C)-c2ccc(F)cc21 (stereo not given) | 91.2% (inactive)
38 | C#Cc1ccc(S(=O)(=O)Nc2cccc(-c3csc(NC(C)=O)n3)c2)cc1 | 83.6% (inactive)
39 | CCOC(=O)c1c(CSc2ccccc2)n(C)c2cc(CN(C)C)c(O)c(CN(C)C)c12 | 60.2% (inactive)
40 | C=C(c1ccc(OC)c(N)c1)c1cc(C)nc2ccccc12 | 10.3% (inactive)
